# Reference: PubChem BioAssay (EPA / NIEHS)
# Inconclusive results are not listed. Activity calls are given as the source filed them. The calls were made as follows: active = hit-call score of the fitted dose curve at least 0.9, where 1 is the maximum; inconclusive = response in the unintended direction; inactive = score below 0.9.
# How the values were obtained:
# [1] = ACEA_AR_agonist_AUC_viability: ACEA Biosciences xCELLigence Real-Time Cell Analysis on Androgen Receptor Agonism for Viability (AID 2283775);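 as to AC50: viability read 80 hours after compound addition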
# Summary of the method: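 22Rv1 cells; impedance growth kinetics; 8-pt 1:4 dilutions from 100 uM top final, ≤0.5% DMSO; n = 2; 80 h read; AUC viability, loss-of-signal vs DMSO.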
# [2] = ACEA_AR_antagonist_AUC_viability: ACEA Biosciences xCELLigence Real-Time Cell Analysis on Androgen Receptor Antagonism for Viability (AID 2283776);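 also: 22Rv1 human prostate cancer cells growing on impedance electrode plates; area under impedance growth curve at 80 h after dosing as viability; hits lower the growth signal relative to DMSO meaning cytotoxicity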
# Summary of the method: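 Real-time electrical impedance tracks 22Rv1 proliferation after continuous compound exposure (top 100 uM final, 1:4 steps, 8 concentrations). The 80 h area-under-curve serves as the cytotoxicity readout relative to DMSO.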
# [3] = ACEA_ER_AUC_viability: ACEA Biosciences xCELLigence Real-Time Cell Analysis on Estrogen Receptor Agonism for Viability (AID 2283782);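 also: hit means loss of impedance signal meaning reduced cell growth or viability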
# Summary of the method: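 Continuous-exposure impedance cell analysis uses T-47D cells in charcoal-stripped serum, eight 1:4 dilutions topping at 100 uM final, biological duplicate. Area under the growth curve at 80 h is fitted against DMSO baseline.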
# [4] = STM_H9_NormalizedViability: Cytotoxicity Assessment at 120 hours in the Stemina devTOX quickPredict H9 human embryonic stem cell (hESC)-based Assay (AID 2283784)
# Summary of the method: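 Viability endpoint: background-corrected CellTiter-Fluor RFU expressed relative to the 0.1% DMSO mean on each plate. Undifferentiated H9 cells were treated with daily re-dosing and media change, and loss of signal was fitted.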
# [5] = biological target: AR (gene 367) (UniProt P10275); test: ACEA_AR_agonist_80hr: ACEA Biosciences xCELLigence Real-Time Cell Analysis on Androgen Receptor Agonism for Proliferation (AID 2283783);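 also: hits increase impedance growth signal above DMSO baseline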
# Chain of AR (gene 367) (P10275 whole entry, looked up): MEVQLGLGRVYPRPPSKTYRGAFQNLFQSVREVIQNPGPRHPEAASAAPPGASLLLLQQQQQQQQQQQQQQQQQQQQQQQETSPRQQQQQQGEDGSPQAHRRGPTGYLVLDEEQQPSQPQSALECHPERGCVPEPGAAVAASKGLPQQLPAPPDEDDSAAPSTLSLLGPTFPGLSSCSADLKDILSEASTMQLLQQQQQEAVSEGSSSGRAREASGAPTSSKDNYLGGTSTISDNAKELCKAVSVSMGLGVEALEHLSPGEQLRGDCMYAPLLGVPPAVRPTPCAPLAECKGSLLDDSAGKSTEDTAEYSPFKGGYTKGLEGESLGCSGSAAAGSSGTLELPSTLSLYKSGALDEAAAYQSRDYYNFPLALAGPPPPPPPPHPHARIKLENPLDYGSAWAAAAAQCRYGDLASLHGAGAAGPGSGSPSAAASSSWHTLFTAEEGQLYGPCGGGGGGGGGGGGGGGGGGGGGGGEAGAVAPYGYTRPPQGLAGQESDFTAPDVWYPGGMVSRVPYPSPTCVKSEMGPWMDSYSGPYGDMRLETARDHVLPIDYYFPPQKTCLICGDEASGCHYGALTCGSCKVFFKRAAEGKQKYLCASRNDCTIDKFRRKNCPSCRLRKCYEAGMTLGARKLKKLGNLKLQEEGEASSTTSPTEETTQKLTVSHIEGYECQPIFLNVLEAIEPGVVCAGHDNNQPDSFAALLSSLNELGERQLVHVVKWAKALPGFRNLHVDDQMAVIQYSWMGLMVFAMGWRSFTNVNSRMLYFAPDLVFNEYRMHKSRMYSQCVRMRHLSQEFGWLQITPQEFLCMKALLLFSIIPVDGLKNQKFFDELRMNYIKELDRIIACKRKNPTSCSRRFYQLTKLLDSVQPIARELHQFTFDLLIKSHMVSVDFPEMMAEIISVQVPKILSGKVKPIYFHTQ
# Summary of the method: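 Real-time cell-growth kinetics were recorded by electrode impedance in 22Rv1 cells exposed to test chemicals up to 100 uM final; the 80 h timepoint served as the readout, fitted upward relative to DMSO controls, in biological duplicate.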
# [6] = biological target: AR (gene 367) (UniProt P10275); test: ACEA_AR_antagonist_80hr: ACEA Biosciences xCELLigence Real-Time Cell Analysis on Androgen Receptor Antagonism for Proliferation (AID 2283787);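 also: 22Rv1 human prostate cancer cells with growth followed by electrical impedance; hits lower the impedance growth signal relative to DMSO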
# Summary of the method: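 Using 22Rv1 cells held in assay medium, we dosed compounds (100 uM maximum final, 1:4 serial, eight points, 0.5% DMSO at top) and recorded cell-electrode impedance; the 80 hr timepoint was analyzed against DMSO.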
# [7] = tested on: zebrafish Androgen Receptor (AR), gene 100005148; test: ATG_zfAR_XSP1: Attagene TRANS-FACTORIAL Multi-Species (XSP1) HepG2 Assay for zebrafish Androgen Receptor (AR) (AID 2283771)
# Summary of the method: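 Gain-of-signal versus DMSO was measured as reporter transcripts quantified by RT-PCR, fluorescent labelling and capillary electrophoresis after 24 h chemical exposure. The cells were HepG2 expressing a chimeric zebrafish AR-GAL4, co-stimulated with 3 nM 6-alpha-fluorotestosterone.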
# [8] = biological target: zebrafish Estrogen Receptor (ESR1), esr1 (gene 259252) (UniProt P57717); test: ATG_zfER1_XSP1: Attagene TRANS-FACTORIAL Multi-Species (XSP1) HepG2 Assay for zebrafish Estrogen Receptor (ESR1) (AID 2283772)
# Chain of zebrafish Estrogen Receptor (ESR1), esr1 (gene 259252) (P57717 whole entry, looked up, the tested form may be a part): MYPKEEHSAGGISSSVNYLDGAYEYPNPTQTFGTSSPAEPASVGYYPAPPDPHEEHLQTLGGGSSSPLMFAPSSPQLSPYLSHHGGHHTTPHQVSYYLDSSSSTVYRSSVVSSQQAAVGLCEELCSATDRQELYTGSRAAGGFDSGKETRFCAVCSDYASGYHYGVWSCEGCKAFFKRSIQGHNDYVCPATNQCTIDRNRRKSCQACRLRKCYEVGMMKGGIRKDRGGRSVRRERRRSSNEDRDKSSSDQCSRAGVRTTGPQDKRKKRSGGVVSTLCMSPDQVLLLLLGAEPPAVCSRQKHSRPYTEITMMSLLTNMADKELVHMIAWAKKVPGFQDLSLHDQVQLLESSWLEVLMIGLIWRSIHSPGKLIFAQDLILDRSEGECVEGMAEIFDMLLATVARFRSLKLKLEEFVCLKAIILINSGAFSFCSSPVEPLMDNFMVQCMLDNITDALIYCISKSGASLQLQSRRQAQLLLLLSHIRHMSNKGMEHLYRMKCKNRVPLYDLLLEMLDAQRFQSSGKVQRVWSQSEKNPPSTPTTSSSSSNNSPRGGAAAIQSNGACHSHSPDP
# Summary of the method: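 Exogenous chimeric receptor-GAL4 activity is measured in transiently transfected human HepG2 liver cells after 24 h compound exposure. Reporter transcripts are detected by RT-PCR and fluorescent capillary electrophoresis, analysed for signal gain relative to DMSO.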
# [9] = tested on: zebrafish Estrogen Receptor (ESR2B), gene 317733; test: ATG_zfER2b_XSP1: Attagene TRANS-FACTORIAL Multi-Species (XSP1) HepG2 Assay for zebrafish Estrogen Receptor (ESR2B) (AID 2283773)
# Summary of the method: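 Human hepatoma HepG2, transiently transfected with multi-reporter units; exogenous zebrafish ESR2B-Gal4 activity measured. Exposure 24 h alongside 3 nM 6-alpha-fluorotestosterone to partly stimulate AR.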
# [10] = tested on: frog Estrogen Receptor (ESR2), gene 100174814; test: ATG_frER2_XSP1: Attagene TRANS-FACTORIAL Multi-Species (XSP1) HepG2 Assay for frog Estrogen Receptor (ESR2) (AID 2283774)
# Summary of the method: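 Multiplexed TRANS-format reporter assay in human hepatoma HepG2: chimeric nuclear receptor-Gal4 activity reported as mRNA induction at 24 h, detected by fluorescent RT-PCR products on capillary electrophoresis and fitted upward from DMSO baseline.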
# [11] = tested on: frog Estrogen Receptor (ESR1), gene 398734; test: ATG_frER1_XSP1: Attagene TRANS-FACTORIAL Multi-Species (XSP1) HepG2 Assay for frog Estrogen Receptor (ESR1) (AID 2283777)
# Summary of the method: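 After transient transfection and 24 h compound treatment, total RNA from HepG2 cells was reverse-transcribed, amplified, FAM-labeled and resolved by capillary electrophoresis. Signal increases were fitted against DMSO controls.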
# [12] = tested on: zebrafish Estrogen Receptor (ESR2A), gene 317734; test: ATG_zfER2a_XSP1: Attagene TRANS-FACTORIAL Multi-Species (XSP1) HepG2 Assay for zebrafish Estrogen Receptor (ESR2A) (AID 2283778)
# Summary of the method: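 Gain-of-signal reporter transcription readout from GAL4-UAS units in transiently transfected HepG2 cells, 24 h exposure, 3 nM 6-alpha-fluorotestosterone co-present. Detection by RT-PCR with capillary electrophoresis fluorescence.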
# [13] = biological target: chicken Estrogen Receptor (ESR1), ESR1 (gene 396099) (UniProt P06212); test: ATG_chERa_XSP1: Attagene TRANS-FACTORIAL Multi-Species (XSP1) HepG2 Assay for chicken Estrogen Receptor (ESR1) (AID 2283779)
# Chain of chicken Estrogen Receptor (ESR1), ESR1 (gene 396099) (P06212 whole entry, looked up, the tested form may be a part): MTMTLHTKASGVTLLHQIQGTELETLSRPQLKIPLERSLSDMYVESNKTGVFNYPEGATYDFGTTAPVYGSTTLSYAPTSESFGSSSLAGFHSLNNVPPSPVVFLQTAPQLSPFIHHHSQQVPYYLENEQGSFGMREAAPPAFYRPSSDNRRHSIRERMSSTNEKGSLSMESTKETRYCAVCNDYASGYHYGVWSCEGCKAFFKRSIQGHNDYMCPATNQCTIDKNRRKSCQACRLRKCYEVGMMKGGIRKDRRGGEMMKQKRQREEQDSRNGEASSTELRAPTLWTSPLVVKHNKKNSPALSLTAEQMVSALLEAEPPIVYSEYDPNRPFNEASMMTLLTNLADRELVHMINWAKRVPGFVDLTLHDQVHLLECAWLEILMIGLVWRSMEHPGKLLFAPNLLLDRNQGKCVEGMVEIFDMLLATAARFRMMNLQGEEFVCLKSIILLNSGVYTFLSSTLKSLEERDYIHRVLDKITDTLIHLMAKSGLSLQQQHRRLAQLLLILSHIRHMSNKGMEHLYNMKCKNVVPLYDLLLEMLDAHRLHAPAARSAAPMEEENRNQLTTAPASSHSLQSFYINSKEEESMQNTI
# Summary of the method: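 Gain-of-signal reporter transcription, relative to DMSO, was scored in transiently transfected HepG2 cells after a 24 h dose. Fluorescence intensity of amplified, digested reporter cDNA fragments served as the endpoint.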
# [14] = tested on: turtle Estrogen Receptor (ESR1), gene 101933533; test: ATG_trERa_XSP1: Attagene TRANS-FACTORIAL Multi-Species (XSP1) HepG2 Assay for turtle Estrogen Receptor (ESR1) (AID 2283781)
# Summary of the method: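 Cell-based chimeric NR-Gal4 transactivation; HepG2; 24 h dosing; mRNA reporter detected by RT-PCR and capillary electrophoresis fluorescence.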
# [15] = biological target: Estrogen receptor beta (Homo sapiens) (UniProt Q92731); test: ATG_hERb_XSP1: Attagene TRANS-FACTORIAL Multi-Species (XSP1) HepG2 Assay for human Estrogen Receptor (ESR2) (AID 2283788)
# Chain of Estrogen receptor beta (Homo sapiens) (Q92731 whole entry, looked up, the tested form may be a part): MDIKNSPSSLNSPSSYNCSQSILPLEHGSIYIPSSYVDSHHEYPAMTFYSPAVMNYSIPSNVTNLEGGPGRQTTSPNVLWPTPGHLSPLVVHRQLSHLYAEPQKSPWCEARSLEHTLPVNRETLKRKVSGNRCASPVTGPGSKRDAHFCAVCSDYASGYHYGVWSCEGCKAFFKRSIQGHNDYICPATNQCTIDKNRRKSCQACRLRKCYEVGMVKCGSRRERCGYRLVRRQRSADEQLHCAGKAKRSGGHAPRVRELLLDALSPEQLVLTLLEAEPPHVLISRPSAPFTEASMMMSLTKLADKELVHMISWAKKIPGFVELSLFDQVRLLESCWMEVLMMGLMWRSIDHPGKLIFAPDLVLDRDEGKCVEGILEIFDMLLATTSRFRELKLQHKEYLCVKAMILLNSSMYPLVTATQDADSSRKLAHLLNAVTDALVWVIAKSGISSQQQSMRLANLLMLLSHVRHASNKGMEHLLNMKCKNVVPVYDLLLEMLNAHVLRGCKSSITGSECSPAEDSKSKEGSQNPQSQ
# Summary of the method: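 Multiplexed trans-activation in transfected HepG2: ERβ-Gal4 reporter transcripts after 24 h treatment, detected by RT-PCR plus capillary electrophoresis.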
compound,measurement,setting,value
CCCCCCCCn1sccc1=O,AC50,[1],18.5 µM (active)
same,AC50,[2],18.4 µM (active)
same,AC50,[3],11.8 µM (active)
same,AC50,[4],47.7 µM (active)
CC(C)(C)C(O)(CCc1ccc(Cl)cc1)Cn1cncn1 (stereo unspecified),AC50,[1],87 µM (active)
same,AC50,[2],58.9 µM (active)
same,AC50,[3],69.2 µM (active)
same,AC50,[4],78.7 µM (active)
CC(C)(C)OOC(=O)c1ccccc1,outcome,[1],inactive
same,outcome,[2],inactive
same,outcome,[3],inactive
COP(=S)(OC)SCN1C(=O)c2ccccc2C1=O,AC50,[1],79.7 µM (active)
same,AC50,[2],64.7 µM (active)
Cc1ccc(N=C=O)cc1N=C=O,AC50,[1],25.1 µM (active)
same,AC50,[2],24 µM (active)
Cn1cc(-c2ccccc2)c(=O)c(-c2cccc(C(F)(F)F)c2)c1,AC50,[1],50 µM (active)
same,AC50,[2],50 µM (active)
O=C(N[C@H](c1ccccc1)[C@@H]1CN2CCC1CC2)c1c(Cl)ccc(C(F)(F)F)c1Cl,AC50,[1],62.8 µM (active)
same,AC50,[2],55.8 µM (active)
same,AC50,[3],61.2 µM (active)
COC(=O)Nc1nc2ccccc2[nH]1,AC50,[1],50 µM (active)
same,AC50,[2],17 µM (active)
same,AC50,[3],16.5 µM (active)
same,outcome,[5],inactive
same,outcome,[4],inactive
same,AC50,[6],19.6 µM (active)
CN(C)C(=O)Nc1ccc(Cl)cc1,outcome,[1],inactive
same,AC50,[2],50 µM (active)
same,outcome,[3],inactive
same,outcome,[4],inactive
CCOc1cccc(C2(N3CCN(c4ccccc4)CC3)CCC(C)CC2)c1 (stereo unspecified),outcome,[1],inactive
same,outcome,[2],inactive
same,outcome,[3],inactive
CCC(C)c1ccc(O)cc1 (stereo unspecified),AC50,[1],50 µM (active)
same,AC50,[2],61.6 µM (active)
same,AC50,[3],89.2 µM (active)
CN(C)c1ccccc1,outcome,[1],inactive
same,outcome,[2],inactive
Clc1ccc(C(c2ccc(Cl)cc2)C(Cl)(Cl)Cl)cc1,outcome,[7],inactive
same,AC50,[8],41.7 µM (active)
same,AC50,[9],1.95 µM (active)
same,AC50,[10],4.09 µM (active)
same,AC50,[1],8.63 µM (active)
same,outcome,[2],inactive
same,AC50,[11],1.31 µM (active)
same,AC50,[12],17.6 µM (active)
same,AC50,[13],2.52 µM (active)
same,AC50,[14],3.31 µM (active)
same,AC50,[3],28.4 µM (active)
same,outcome,[4],inactive
same,outcome,[15],inactive
